An excerpt weighted towards active compounds, which were near 9% of everything screened.
HPGD block: inhibitors of human 15-hydroxyprostaglandin dehydrogenase (HPGD); P15428; purified HPGD, NADH fluorescence kinetic, PGE2 substrate; Potency, µM, without a hit: top-dose activity change, negative = inhibition, actives largely listed as inhibitors; 150,000 compounds, 4.3% hits; AID 894; also: potency is read from the fitted curve at half-maximal effect
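NADH formation kinetics: reaction with 30 uM PGE2 and 1 mM NAD+ (final), 20 nM enzyme, Tris-HCl pH 8 with Tween 20, after 15 min compound preincubation at room temperature. Fluorescence change, last versus first of five reads.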
IMPase inh: IMPase inhibition in cells; 120,000 tested, under 10 active; inhibition (IP1 accumulation), % at 46.1 µM; CHO-M1 cells, IP1 accumulation, HTRF TR-FRET ratio; P97697; active = well fitted curve in the direction sought with a large enough effect in the signal ratio, not every such curve was filed as active; inconclusive = small, poorly fitted or top-dose-only effect, or a change in a side signal; inactive = no such curve, though single readings can be large or run the other way; the % refers to the signal ratio;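 also: cells stimulated with carbachol in lithium chloride buffer; plate controls were DMSO basal wells for no effect and reference inhibitor wells for full effect; higher means more IMPase inhibition seen as more IP1 and lower FRET ratio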
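Seeded CHO-M1 cells were dosed with compound at up to 46 uM, stimulated with carbachol for 30 min, then lysed in IP-One detection reagents. Higher IP1 lowers the TR-FRET signal.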
ALDH1A1 inh: inhibitors of human aldehyde dehydrogenase 1A1 | Purified ALDH1A1, NADH fluorescence, propionaldehyde substrate | Potency, µM (series often up to 75.3 µM), for the others: at the highest dose activity, negative = inhibition, hits mostly inhibitors | 220,000 compounds, 7.3% hits;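 also: potency is read from the fitted curve at half-maximal effect; plate controls were no enzyme wells and a reference inhibitor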
Target sequence (P00352 whole entry, looked up): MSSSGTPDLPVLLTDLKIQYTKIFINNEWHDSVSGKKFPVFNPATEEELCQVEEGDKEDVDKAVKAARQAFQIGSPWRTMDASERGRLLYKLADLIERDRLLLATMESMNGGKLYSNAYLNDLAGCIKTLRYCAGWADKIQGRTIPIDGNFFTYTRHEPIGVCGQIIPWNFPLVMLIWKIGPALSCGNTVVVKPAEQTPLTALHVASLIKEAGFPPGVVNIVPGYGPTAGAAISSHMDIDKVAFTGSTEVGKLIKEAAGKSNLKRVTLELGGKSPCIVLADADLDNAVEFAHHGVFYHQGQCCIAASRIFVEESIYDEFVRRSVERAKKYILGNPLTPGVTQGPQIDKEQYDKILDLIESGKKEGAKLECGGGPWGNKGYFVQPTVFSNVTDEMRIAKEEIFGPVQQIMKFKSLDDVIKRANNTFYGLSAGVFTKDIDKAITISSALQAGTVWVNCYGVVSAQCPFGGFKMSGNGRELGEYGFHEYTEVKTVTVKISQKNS
* hit, by the source's call; ? = inconclusive; . = no result given; [ ] = dose if it differs, or a comment. Unless noted, calls follow the shape of the dose curve; as a rule, active = well fitted inhibition curve with a large enough effect (not every such curve was filed as active); inconclusive = small, poorly fitted or top-dose-only effect, or another doubt; inactive = no such curve, though single readings can be large or run the other way. Unless noted, % is scaled to controls: 0 for no effect and ±100 for the full control effect.

SMILES	HPGD block	IMPase inh	ALDH1A1 inh
CC(=O)N(c1ccccc1)C1CCCC1	-7%	.	1%
CCOC(=O)C1CCN(C(=O)N(C)C)CC1	-17%	4	6%
CCCC(=O)Nc1ncnc2c1ncn2C1OC2COP(=O)(O)OC2C1OC(=O)CCC (stereo not drawn)	-18%	.	5%
COc1cc(NC(=S)N2CCN(C)CC2)c(OC)cc1Cl	.	.	-1%
O=C(N/N=C/c1ccc([N+](=O)[O-])o1)c1ccc(O)cc1	-30%	.	25µM*
O=C(O)c1ccc(C(=O)c2ccccc2)c(C(=O)O)c1	-2%	.	20%[13.5 µM]
CCOC(=O)c1nc(C)sc1-c1ccnn1S(=O)(=O)c1ccc(C)cc1	.	.	3.2µM*
N=c1sccn1CC(=O)Nc1cccc(Oc2ccccc2)c1	-10%	22	?
Cn1c(=O)[nH]c(=O)c2c1nc(N1CCCCC1)n2CCCSc1nc2ccccc2s1	16µM*	9	?
NS(=O)(=O)c1ccc(NC(=S)Nc2nn(Cc3ccc(Cl)cc3Cl)cc2Cl)cc1	-9%	.	?
O=C1C(=O)c2ccccc2C(O)=C1C1CCC(c2ccc(Cl)cc2)CC1 (stereo not drawn)	?	7[20.6 µM]	3%
COc1cccc(OCCCCn2c(-c3ccc(Cl)cc3)nc3ccccc3c2=O)c1	.	7	.
COc1ccccc1Nc1nc(Cl)c(C=O)s1	.	.	18µM*
O=C(CN1C(=O)NC2(CCCC2)C1=O)N1CCN(C(=O)c2ccco2)CC1	-13%	2	-8%
CC(NC(=O)Cc1cccs1)C(c1cccs1)N1CCN(c2ccccc2F)CC1 (stereo not drawn)	.	-7	2%
O=C(CCCN1CCOCC1)c1ccc2c(c1)OCCO2	-15%	6	?
O=C(NCc1cccnc1)C1CCCN(Cc2cnn(-c3ccccc3)c2-n2cccc2)C1 (stereo not drawn)	2%	4	8%
CCOC(=O)c1cnc2ccc(OCC)cc2c1N1CCN(c2ccccc2)CC1	-5%	14	-5%
COC(=O)c1cc(=O)nc2sc3cc(OC)ccc3n12	-9%	2	16µM*
COc1ccccc1N/C=C/c1onc(C)c1[N+](=O)[O-]	.	.	10%
Cc1ccccc1Nc1nnc(SCc2cc([N+](=O)[O-])cc3c2OCOC3)s1	14µM*	12	?
COc1cc(OC)c(NC(=O)Cn2cccc2)cc1Cl	-7%	17	-11%
O=C(C[N+]1(CC#Cc2ccccc2)CCOCC1)c1ccccc1	.	.	4.5µM*
COc1ccc(NCC(=O)n2c(C)c(C)c3ccccc32)cc1	.	.	7.9µM*
O=C(Nc1sc2c(c1C(=O)Nc1ccccc1Cl)CCCC2)c1ccccc1F	.	34	.
SMILES	HPGD block	IMPase inh	ALDH1A1 inh
COc1ccc(-n2cc(C(=O)Nc3cc([N+](=O)[O-])ccc3OC)c3ccccc3c2=O)cc1	-15%	.	-3%
CN(C)NC1CCS(=O)(=O)C1 (stereo not drawn)	-15%	13	?
O=C(Nn1c(C2CCCCC2)nc2ccccc2c1=O)c1ccc(Cl)c([N+](=O)[O-])c1	-14%	.	-4%
CCSc1nnc(NC(=O)[C@@H](NC(=O)c2ccc(C(C)(C)C)cc2)C(C)C)s1	-18%	.	0%
O=C(NC(=S)Nc1ccc2[nH]ncc2c1)c1ccccc1	?	1	10µM*
Cc1cc(=O)n(CC=C(Cl)Cl)c2ccccc12	7.9µM*	1	?
Cc1cc(C)n(-c2nc3ccccc3nc2Nc2cccc(C)c2C)n1	.	10	.
COc1cc(C(=O)NNC(=O)c2ccc(NC(=O)C(C)(C)C)cc2)cc(OC)c1OC	.	.	12%
O=C(CN1CCCC1)NCC(=O)Nc1ccc(F)cc1	.	.	5%
CCOC(=O)C1C(C(=O)NN)C1C(=O)Nc1ccccc1 (stereo not drawn)	.	.	-5%
CCOC(=O)C(C)(C)N(Cc1cccc(C)c1)S(=O)(=O)c1ccc(Cl)c([N+](=O)[O-])c1	-10%	12	2%
CCN(CC)c1ccc(C2C(C(=O)OC)=C(C)NC(C)=C2C(=O)OC)cc1	?	8	?
Fc1ccc(Nc2nc(-c3cccnc3)nc3ccccc23)cc1	?	.	3%
Cc1sc2nc(SCC(=O)N3CCN(CCO)CC3)n(-c3ccccc3)c(=O)c2c1C	-14%	-5	?
Cn1cc(/C=N/Nc2ccccc2)c2ccccc21	.	.	8.9µM*
Cc1nc2cc(Nc3ccncc3)ccc2s1	.	.	15%
NC(N)=N[C@H](CC(=O)O)c1ccccc1	-9%	.	8%[13.5 µM]
CCCCC/C=C\C/C=C\CCCCCCCC(N)=O	-11%	.	7%
O=C1c2c([N+](=O)[O-])cc([N+](=O)[O-])cc2S(=O)N1Cc1ccccc1 (stereo not drawn)	.	.	3.5µM*
CC1(C)OC(=O)N(Cc2ccco2)C1(C)O (stereo not drawn)	-17%	1	18µM*
COc1cc(NS(=O)(=O)c2ccc(NC(=S)NC(=O)c3sc4ccccc4c3Cl)cc2)nc(OC)n1	25µM*	?	11µM*
CCOC(=O)N1CCc2c(sc3c2c(=O)n(Cc2ccccc2)c(=O)n3Cc2ccc(C)cc2)C1	-9%	.	-6%
Cc1c(C2N3CC4(C)CN2CC(C)(C3)C4=O)c2ccccc2n1C (stereo not drawn)	-2%	?	4%
COc1ccc(CCNC(=O)c2cc(-c3ccc(C)cc3O)n[nH]2)cc1OC	-8%	-8	9%
CCOC(=O)C(=O)Nc1ccc(Oc2ccccc2)cc1	.	.	3%
SMILES	HPGD block	IMPase inh	ALDH1A1 inh
O=C(c1ccco1)N(CCC(c1ccccc1)c1ccco1)Cc1ccco1 (stereo not drawn)	20µM*	6	3.5µM*
CCN(CC)S(=O)(=O)c1cccc(C(=O)OCC(=O)NC(C)c2ccccc2)c1 (stereo not drawn)	.	.	0%
CC(=O)Nc1ccc(C(=O)Nc2nc(-c3cccnc3)cs2)cc1	.	.	10µM*
COC(=O)Sc1nc(N2CCOCC2)c2c(c1C#N)CC(C)(C)OC2	.	-21	14µM*
COc1ccc(OC)c(NC(=O)c2ccc3nc(-c4ccccc4)c(-c4ccccc4)nc3c2)c1	-11%	6	10µM*
Nc1nc(SCC(=O)N2N=C3/C(=C/c4ccco4)CCCC3C2c2ccco2)n[nH]1 (stereo not drawn)	-4%	-3	?
